Assay results published in PubChem BioAssay (NCATS).
Where “and” joins values, the source holds several entries; their conditions need not be identical. Identical values can stand only once. Results filed as inconclusive are left out. A number with no mark means an inactive call. Calls of active or inactive are those of the source. Calls follow the shape of the dose curve; as a rule, active = well fitted cell-killing curve with a large enough effect; inconclusive = small, poorly fitted or top-dose-only effect; inactive = flat fitted curve, though single readings scatter.

assay: Cellular viability qHTS for adrenocortical cancer (ACC) cell line SW-13 (AID 1963989); conditions: SW-13 ACC cells viability, CellTiter-Glo, 48 h; activity (max response): active compounds read low; also: nearly all actives have a fitted effect of over 65% in size;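 as to activity (max response): cells grown in serum-free medium with ITS supplement; % is scaled to controls: 0 for no effect and ±100 for the full control effect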
Summary of the method: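 Viability was read as CellTiter-Glo luminescence after 48 h compound treatment (up to 46 uM final) of SW-13 cells grown serum-free; titration curves were fit with a four-parameter logistic model to give IC50 and efficacy.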
Potency is read from the fitted curve at half-maximal effect.

| SMILES | activity (max response) | Potency |
| --- | --- | --- |
| CCOc1ccccc1N=Nc1c(C)[nH]n(-c2nc(-c3ccccc3)cs2)c1=O | -16.4% | – |
| COC(=O)[C@H](c1ccccc1Cl)N1CCc2sccc2C1 | -22.7% | – |
| Cc1ccc(N(CC2=NCCN2)c2cccc(O)c2)cc1 | – | 23.1 µM (active) and 25.1 µM (active) |
| CC1=C(C)C(=O)C(C(CCCCCC(=O)O)c2ccccc2)=C(C)C1=O (stereo unspecified) | 0.763% and -13.4% | – |
| COc1ccc2cc3[n+](cc2c1OC)CCc1cc2c(cc1-3)OCO2 | – | 10.3 µM (active) and 8.91 µM (active) |
| COc1cc2nc(N(C)CCCNC(=O)C3CCCO3)nc(N)c2cc1OC (stereo unspecified) | -10.5% | – |
| N=C(N)c1ccc(OCCCCCOc2ccc(C(=N)N)cc2)cc1 | – | 16.4 µM (active) and 15.8 µM (active) |

assay: Cellular viability qHTS for adrenocortical cancer (ACC) cell line NCI-H295R (AID 1963990); conditions: CellTiter-Glo ATP luminescence, 48 h; series mostly up to 46.1 µM; activity change, negative = viability loss: at the top concentration; also: nearly all actives have a fitted effect of over 60% in size;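 as to activity change, negative = viability loss: 0% = DMSO only wells and -100% = full killing with cytotoxic reference compound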
Summary of the method: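 CellTiter-Glo ATP luminescence, read 48 h after compound addition, measured viability of NCI-H295R adrenocortical cells grown serum-free with ITS. Final concentrations spanned up to 46 uM. Data normalized to DMSO and doxorubicin, fitted for IC50 and maximal response.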

| SMILES | Potency | activity change, negative = viability loss [%] |
| --- | --- | --- |
| Cc1cc(N2CCOCC2)cc2[nH]c(-c3c(NC[C@@H](O)c4cccc(Cl)c4)cc[nH]c3=O)nc12 | 5.01 µM (active) | – |
| COc1cc(C(C)=O)ccc1OCCCN1CCC(c2noc3cc(F)ccc23)CC1 | – | -26.1 |
| CCOc1ccccc1N=Nc1c(C)[nH]n(-c2nc(-c3ccccc3)cs2)c1=O | – | -22.8 |
| COC(=O)[C@H](c1ccccc1Cl)N1CCc2sccc2C1 | – | -11.6 |
| Cc1ccc(N(CC2=NCCN2)c2cccc(O)c2)cc1 | inactive | – |
| CC1=C(C)C(=O)C(C(CCCCCC(=O)O)c2ccccc2)=C(C)C1=O (stereo unspecified) | inactive | – |
| COc1ccc2cc3[n+](cc2c1OC)CCc1cc2c(cc1-3)OCO2 | inactive | – |
| COc1nccc(-c2c(-c3ccc(F)cc3)ncn2C2CCNCC2)n1 | – | -12.8 |
| COc1cc2nc(N(C)CCCNC(=O)C3CCCO3)nc(N)c2cc1OC (stereo unspecified) | – | -6.18 |
